According to PubChem BioAssay (NCATS):
Inconclusive results are not listed. A number with no mark means an inactive call. Calls of active or inactive are those of the source. The call rests on the fitted dose curve; in most records, active means well fitted cell-killing curve with a large enough effect; inconclusive means small, poorly fitted or top-dose-only effect; inactive means flat fitted curve, though single readings scatter.

Assay: qHTS assay to identify small molecule inhibitors of chordoma cells - UCH-2 (AID 1259356)
Settings: UCH-2 chordoma viability, CellTiter-Glo ATP luminescence, 48 h; series mostly up to 46.1 µM; activity change, negative = inhibition: at the top concentration
On the % scale 0 is the no-effect control and ±100 the full control effect.

Row | SMILES | activity change, negative = inhibition | outcome
1 | COP(=S)(OC)SCN1C(=O)c2ccccc2C1=O | -18.5% | –
2 | CNC(C)(C)Cc1ccccc1 | 2.16% [at 20.6 µM] | –
3 | CN=C1CN(O)C(c2ccccc2)=c2cc(Cl)ccc2=N1 | – | inactive
4 | CC(C)C[C@H](CN)CC(=O)O | -3.41% | –
5 | CN1C(=O)COc2c(C(=O)NC3CN4CCC3CC4)cc(Cl)cc21 (stereo not drawn) | 2.22% | –
6 | O=[N+]([O-])O[C@H]1CO[C@H]2[C@@H]1OC[C@H]2O[N+](=O)[O-] | 5% | –
7 | C=C(C)[C@H]1CN[C@H](C(=O)O)[C@H]1CC(=O)O | 1.36% | –
8 | CCC1(c2ccc(N)cc2)CCC(=O)NC1=O (stereo not drawn) | 0.0911% | –
9 | CN1C(=O)CCS(=O)(=O)C1c1ccc(Cl)cc1 (stereo not drawn) | 5.65% | –
10 | CC(C)=CC1C(C(=O)OCN2C(=O)C3=C(CCCC3)C2=O)C1(C)C (stereo not drawn) | 4.95% | –
11 | Clc1cccc(SC2CCNCC2)n1 | 2.04% | –
12 | C[C@@H](N)[C@@H](O)c1ccccc1 | 8.42% [at 20.6 µM] | –
13 | O=C(N/N=C/c1ccc([N+](=O)[O-])o1)c1cc([N+](=O)[O-])cc([N+](=O)[O-])c1O | -2.2% | –
14 | O=P1(N(CCCl)CCCl)NCCCO1 (stereo not drawn) | 6.4% | –
15 | O=C(O)CCCc1ccc(N(CCCl)CCCl)cc1 | 0.554% | –
16 | CN1CCC(O)(c2ccc(F)cc2)C(C(=O)c2ccc(F)cc2)C1 (stereo not drawn) | -1.96% | –
17 | CN1C(=O)C(O)N=C(c2ccccc2)c2cc(Cl)ccc21 (stereo not drawn) | 7.94% | –
18 | CCOC(=O)CC(SP(=S)(OC)OC)C(=O)OCC (stereo not drawn) | 6.37% | –
19 | COC(=O)[C@@H](N)CCCN/C(N)=N/[N+](=O)[O-] | 10% | –

Row | SMILES | activity change, negative = inhibition | outcome
20 | CCC(C)(C)c1ccc(O)cc1 | 6.53% | –
21 | O=C1Nc2ccc(Cl)cc2C(c2ccccc2)=NC1O (stereo not drawn) | 12.1% | –
22 | O=C1c2ccccc2C(=O)C1C(=O)C(c1ccccc1)c1ccccc1 | -12.8% | –
23 | CC(C)c1c(CN(C)C(C)Cc2ccccc2)n(C)n(-c2ccccc2)c1=O (stereo not drawn) | 20.6% [at 20.6 µM] | –
24 | CCCCC/C=C\C/C=C\C/C=C\C/C=C\CCCC(=O)NCC(=O)O | -22% [at 4.61 µM] | –
25 | CC(NC(C)(C)C)C(=O)c1cccc(Cl)c1 (stereo not drawn) | -3.65% | –
26 | O=C1Nc2ccc(Cl)cc2C(c2ccccc2Cl)=NC1O (stereo not drawn) | 3.59% | –
27 | NNc1ccccc1 | 6.13% | –
28 | CC(C)N(CCC(C(N)=O)(c1ccccc1)c1ccccn1)C(C)C (stereo not drawn) | 7.64% | –
29 | COc1ccc2c(c1)C13CCCC[C@@H]1C(C2)N(C)CC3 (stereo partly drawn) | 3.22% | –
30 | CN1C(=O)NC(=O)C(C)(C2=CCCCC2)C1=O (stereo not drawn) | – | inactive
31 | C[C@](O)(CS(=O)(=O)c1ccc(F)cc1)C(=O)Nc1ccc(C#N)c(C(F)(F)F)c1 | 7.01% | –
32 | O=C1OC(c2ccc(O)c(S(=O)(=O)O)c2)(c2ccc(O)c(S(=O)(=O)O)c2)c2c(Br)c(Br)c(Br)c(Br)c21 | 10.2% | –
33 | Nc1ccc([As](=O)(O)O)cc1 | 13.9% | –
34 | COP(=S)(OC)Oc1ccc(SC)c(C)c1 | 1.46% | –
35 | CC(C)NC(C)C | 3.47% | –
36 | NC(=O)CS(=O)C(c1ccccc1)c1ccccc1 (stereo not drawn) | 13.9% | –
37 | CC(C)(C)NCC(O)c1cc(Cl)c(N)c(C(F)(F)F)c1 (stereo not drawn) | 6.48% | –
38 | CC(C)c1cccc(C(C)C)c1O | -1.85% | –
